# Values joined by “and” are separate entries in the source; they are usually repeats but may differ in a detail not shown here. Identical values can stand only once. Inconclusive results are not listed. More than one record can exist for a structure, and the calls need not agree. Active and inactive are the calls of the source. Rule for the calls, unless noted: active = hit-call score of the fitted dose curve at least 0.9, where 1 is the maximum; inactive = score below 0.9.
# Experiments:
# [1] = biological target: Estrogen receptor (Homo sapiens) (UniProt P03372); assay: CCTE_Deisenroth_AIME_384WELL_LUC_Active: CCTE's 384-well Estrogen Receptor Transactivation Assay with AIME metabolic competence (ERTA luciferase; metabolism positive), Deisenroth Lab (AID 2284030; active = hit-call score of the fitted dose curve at least 0.9, where 1 is the maximum)
# Sequence of Estrogen receptor (Homo sapiens) (P03372 whole entry, looked up): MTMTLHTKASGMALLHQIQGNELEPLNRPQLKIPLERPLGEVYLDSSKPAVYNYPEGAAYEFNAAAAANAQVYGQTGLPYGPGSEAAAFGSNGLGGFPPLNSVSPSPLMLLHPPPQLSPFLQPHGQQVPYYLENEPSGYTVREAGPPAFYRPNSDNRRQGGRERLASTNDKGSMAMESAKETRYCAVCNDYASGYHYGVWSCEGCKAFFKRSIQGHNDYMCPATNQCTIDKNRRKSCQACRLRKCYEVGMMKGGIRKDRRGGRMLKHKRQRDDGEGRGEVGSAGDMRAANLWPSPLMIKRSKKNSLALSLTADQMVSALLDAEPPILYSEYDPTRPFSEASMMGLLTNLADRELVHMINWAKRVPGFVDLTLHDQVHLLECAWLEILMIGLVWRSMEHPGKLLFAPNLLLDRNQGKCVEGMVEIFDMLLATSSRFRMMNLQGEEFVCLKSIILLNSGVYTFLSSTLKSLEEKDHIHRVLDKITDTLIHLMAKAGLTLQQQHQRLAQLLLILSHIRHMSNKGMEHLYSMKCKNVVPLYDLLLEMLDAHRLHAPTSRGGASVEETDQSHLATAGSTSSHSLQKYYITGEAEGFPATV
# Method in brief: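 Estrogenic luciferase signal in VM7Luc4E2 cells is measured at 24 hour, after chemicals have been preconditioned 2 hours with PB/BNF-induced rat hepatic S9 in alginate. Gain of signal is fitted relative to 17beta-estradiol, across 0.002 - 200 uM.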
# [2] = CCTE_Harrill_HTTr_Viability_MCF7: CCTE's 6-hour Cell Viability Assessment for the High-Throughput Transcriptomics (HTTr) Platform, in MCF-7 cells cultured in DMEM + 10% fetal bovine serum, Harrill Lab (AID 2284010)
# Method in brief: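 Viability measured through PI dye exclusion by high-content imaging at 6 h post-dosing.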
# [3] = CCTE_Harrill_HTTr_Apoptosis_MCF7: CCTE's 6-hour Apoptosis Assessment for the High-Throughput Transcriptomics (HTTr) Platform, in MCF-7 cells cultured in DMEM + 10% fetal bovine serum, Harrill Lab (AID 2284011)
# Method in brief: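 Apoptosis in MCF-7 cells grown in DMEM with 10% fetal bovine serum was scored after a six hour exposure by high content imaging of caspase-3/7 activation (CellEvent Caspase 3/7 Green), with DMSO serving as negative control and baseline.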
# [4] = CCTE_Harrill_HTTr_CellCount_MCF7: CCTE's Cell Proliferation Assessment for the High-Throughput Transcriptomics (HTTr) Platform, Harrill Lab (AID 2284012; active = hit-call score of the fitted dose curve at least 0.9, where 1 is the maximum;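 note: count of Hoechst-stained nuclei per well by high-content imaging in MCF-7 cells; cells exposed to compound for six hours; intended direction is loss of nuclei count meaning fewer cells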)
# Method in brief: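 Nuclei counting (Hoechst, high content imaging) in MCF-7 after a 6 h treatment at eight concentrations. Activity fitted bidirectionally, DMSO as negative control.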
# [5] = CCTE_Shafer_MEA_dev_firing_rate_mean: CCTE's Neural Network Formation Assay for Mean Firing Rate, Shafer Lab (AID 2284031);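 note: AUC of well mean spike rate recorded on DIV 5 7 9 and 12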;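 for AC50: curve fitted for loss of firing so AC50 reflects decreased mean firing rate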
# Method in brief: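 Developing rat cortical networks on MEA plates undergo 12-day compound exposure. Firing frequency, averaged across active electrodes, is integrated as area under the curve over four recording days, referenced to DMSO.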
# [6] = CCTE_Shafer_MEA_dev_per_burst_spike_percent: CCTE's Neural Network Formation Assay for Percent of Spikes in a Burst, Shafer Lab (AID 2284032);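 for AC50: fitted as a decrease in burst spike percentage below DMSO baseline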
# Method in brief: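 Rat primary cortical neurons on 16-electrode MEA wells, dosed from plating day 0 for 12 days with renewal on DIV 5 and 9; spikes-in-bursts percentage averaged over bursting electrodes, collapsed as AUC across days 5, 7, 9, 12; loss direction versus DMSO.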
# [7] = CCTE_Deisenroth_AIME_384WELL_CTox_Active: Cytotoxicity Assessment (CTOX) in CCTE's 384-well Estrogen Receptor Transactivation Assay with AIME metabolic competence (metabolism positive), Deisenroth Lab (AID 2284037; active = hit-call score of the fitted dose curve at least 0.9, where 1 is the maximum;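 note: chemicals first conditioned 2 h by alginate-bound induced rat liver S9 before cells; activity means signal loss indicating cell death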)
# Method in brief: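 Cytotoxicity in VM7Luc4E2 breast cells, 24 hour, measured as protease-substrate fluorescence loss, after 2-hour metabolic conditioning with induced rat hepatic S9 in alginate microspheres. Concentrations 0.002 - 200 uM, 10 points, bidirectional fitting.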
# [8] = CCTE_Deisenroth_AIME_384WELL_CTox_Inactive: Cytotoxicity Assessment (CTOX) in CCTE's 384-well Estrogen Receptor Transactivation Assay without AIME metabolic competence (metabolism negative), Deisenroth Lab (AID 2284039; active = hit-call score of the fitted dose curve at least 0.9, where 1 is the maximum;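 note: cell viability via live-cell protease substrate cleaved to fluorescent probe; cells exposed 24 h to medium preincubated 2 h with alginate-water beads without S9; loss of fluorescence signal means loss of viability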)
# Method in brief: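 Metabolism-negative arm: chemicals (10-point, 0.002 - 200 uM) preincubated 2 h with alginate-water lids, medium moved onto VM7Luc4E2 cells for 24 h. Fluorescent live-cell protease readout; bidirectional curve fit.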
# [9] = CCTE_Shafer_MEA_dev_active_electrodes_number: CCTE's Neural Network Formation Assay for Number of Active Electrodes, Shafer Lab (AID 2284040; active = hit-call score of the fitted dose curve at least 0.9, where 1 is the maximum;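 for AC50: potency for loss of active electrodes versus DMSO so lower counts are hits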)
# Method in brief: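 Rat cortical primary cultures, 1.5 x 10^5 cells/well, PEI-coated MEA, laminin drop. Continuous exposure DIV 0–12; full media/compound change DIV 5, 9. Readout: electrodes with mean firing ≥5 spikes/min; AUC across days; loss vs DMSO.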
# [10] = biological target: Estrogen receptor (Homo sapiens) (UniProt P03372); assay: CCTE_Deisenroth_AIME_384WELL_LUC_Inactive: CCTE's 384-well Estrogen Receptor Transactivation Assay without AIME metabolic competence (ERTA luciferase; metabolism negative), Deisenroth Lab (AID 2284038; active = hit-call score of the fitted dose curve at least 0.9, where 1 is the maximum;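 note: VM7Luc4E2 breast cells given medium preincubated 2 h with S9-free microspheres; hits raise estrogen receptor luciferase signal so potencies reflect agonists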)
# Method in brief: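 Chemicals (10-point series, 0.002 - 200 uM) were incubated 2 hours with alginate-water microsphere lids lacking S9, then the conditioned medium was transferred to VM7Luc4E2 breast cells for 24 hour. Luciferase induction was read by bioluminescence, fitted upward relative to 17beta-estradiol.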
smiles,measurement,setting,value
O=[N+]([O-])c1cc(C(F)(F)F)c(Cl)c([N+](=O)[O-])c1Nc1ncc(C(F)(F)F)cc1Cl,outcome,[1],inactive
CCCSP(=O)(OCC)Oc1ccc(Br)cc1Cl (stereo not drawn),outcome,[2],inactive
same,outcome,[3],inactive
same,outcome,[4],inactive
same,outcome,[5],inactive
same,outcome,[6],inactive
same,outcome,[7],inactive
same,outcome,[8],inactive
same,outcome,[9],inactive
CC(C1CC1)C(O)(Cn1cncn1)c1ccc(Cl)cc1 (stereo not drawn),outcome,[2],inactive
same,outcome,[3],inactive
same,outcome,[4],inactive
same,outcome,[8],inactive
CCC(=NOC/C=C/Cl)C1=C(O)CC(C2CCOCC2)CC1=O (stereo not drawn),outcome,[2],inactive
same,outcome,[3],inactive
same,outcome,[7],inactive
same,outcome,[8],inactive
C#CC(C)(C)NC(=O)c1cc(Cl)cc(Cl)c1,outcome,[2],inactive
same,outcome,[3],inactive
same,outcome,[7],inactive
same,outcome,[8],inactive
CCOP(=O)(SC(C)CC)N1CCSC1=O (stereo not drawn),outcome,[2],inactive
same,outcome,[3],inactive
same,outcome,[5],inactive
same,outcome,[6],inactive
same,outcome,[7],inactive
same,outcome,[8],inactive
same,outcome,[9],inactive
CCOP(=S)(OCC)Oc1cc(C)nc(C(C)C)n1,outcome,[2],inactive
same,outcome,[3],inactive
same,outcome,[4],inactive
same,AC50,[5],50 µM (active)
same,outcome,[5],inactive
same,AC50,[6],50 µM (active)
same,outcome,[6],inactive
same,AC50,[9],75.9 µM (active)
CCCCSP(=O)(SCCCC)SCCCC,outcome,[2],inactive
same,outcome,[3],inactive
same,AC50,[5],66.3 µM (active) and 11.5 µM (active)
same,AC50,[6],31.1 µM (active) and 49.9 µM (active)
same,AC50,[9],34.3 µM (active) and 15.2 µM (active)
CCCCOC(=O)[C@@H](C)Oc1ccc(Oc2ccc(C#N)cc2F)cc1,outcome,[2],inactive
same,outcome,[3],inactive
same,outcome,[1],inactive
same,outcome,[7],inactive
same,outcome,[10],inactive
CCc1cccc(CC)c1N(COC)C(=O)CCl,outcome,[2],inactive
same,outcome,[3],inactive
CNC(=O)ON=C(C)SC,outcome,[2],inactive
same,outcome,[3],inactive
CSc1nc(NC(C)C)nc(NC(C)C)n1,outcome,[2],inactive
same,outcome,[3],inactive
same,outcome,[4],inactive
same,outcome,[8],inactive
Cc1nn(-c2cc(NS(C)(=O)=O)c(Cl)cc2Cl)c(=O)n1C(F)F,outcome,[2],inactive
same,outcome,[3],inactive
same,outcome,[4],inactive
CCOC(=O)COc1cc(-c2nn(C)c(OC(F)F)c2Cl)c(F)cc1Cl,outcome,[2],inactive
same,outcome,[3],inactive
S=C1NCCN1,outcome,[2],inactive
same,outcome,[3],inactive
same,outcome,[5],inactive
same,outcome,[6],inactive
same,AC50,[9],3.82 µM (active)
Cc1cc(C2CC2)nc(Nc2ccccc2)n1,outcome,[2],inactive
same,outcome,[3],inactive
same,outcome,[4],inactive
CCCOc1nn(C(=O)NS(=O)(=O)c2ccccc2C(=O)OC)c(=O)n1C,outcome,[2],inactive
same,outcome,[3],inactive
same,outcome,[4],inactive
CCNc1nc(Cl)nc(NC(C)(C)C#N)n1,outcome,[2],inactive
same,outcome,[3],inactive
CCCCOC(=O)c1ccccc1C(=O)O,outcome,[2],inactive
same,outcome,[3],inactive
same,outcome,[4],inactive
CCC(=O)Nc1ccc(Cl)c(Cl)c1,outcome,[2],inactive
same,outcome,[3],inactive
same,AC50,[7],19.8 µM (active)
same,outcome,[8],inactive
CNC(=O)Oc1cccc2c1OC(C)(C)O2,outcome,[2],inactive
same,outcome,[3],inactive
same,outcome,[4],inactive
COc1cccc(C(=O)NN(C(=O)c2cc(C)cc(C)c2)C(C)(C)C)c1C,outcome,[2],inactive
same,outcome,[3],inactive
same,outcome,[4],inactive
O=c1ccc(=O)[nH][nH]1,outcome,[2],inactive
same,outcome,[3],inactive
same,outcome,[4],inactive
CCCSP(=O)(OCC)SCCC,outcome,[2],inactive
same,outcome,[3],inactive
same,outcome,[4],inactive
same,outcome,[5],inactive
same,AC50,[6],50 µM (active) and 50.5 µM (active)
same,AC50,[9],27.9 µM (active) and 50.5 µM (active)
CC1(C(=O)Nc2ccc(O)c(Cl)c2Cl)CCCCC1,outcome,[2],inactive
same,outcome,[3],inactive
same,outcome,[7],inactive
same,outcome,[8],inactive
COP(=O)(OC)SCn1c(=O)oc2cc(Cl)cnc21,outcome,[2],inactive
same,outcome,[3],inactive
same,outcome,[4],inactive
same,outcome,[1],inactive
same,outcome,[7],inactive
same,AC50,[8],100 µM (active)
CNc1cnn(-c2cccc(C(F)(F)F)c2)c(=O)c1Cl,outcome,[2],inactive
same,outcome,[3],inactive
same,outcome,[4],inactive
COc1ccc(C(=CC(=O)N2CCOCC2)c2ccc(Cl)cc2)cc1OC,outcome,[2],inactive
same,outcome,[3],inactive
same,outcome,[4],inactive
same,outcome,[7],inactive
same,outcome,[8],inactive
CCOP(=S)(OCC)Oc1ccc([N+](=O)[O-])cc1,outcome,[2],inactive
same,outcome,[3],inactive
same,outcome,[4],inactive
same,outcome,[5],inactive
same,outcome,[6],inactive
same,outcome,[9],inactive
CCC(CC)Nc1c([N+](=O)[O-])cc(C)c(C)c1[N+](=O)[O-],outcome,[2],inactive
same,outcome,[3],inactive
same,outcome,[8],inactive
CCOP(=O)(OCC)Oc1cc(C)nc(C(C)C)n1,outcome,[2],inactive
same,outcome,[3],inactive
same,outcome,[4],inactive
same,outcome,[5],inactive
same,outcome,[6],inactive
same,outcome,[9],inactive
CCOP(=S)(OCC)OC(Cl)C(Cl)(Cl)Cl (stereo not drawn),outcome,[2],inactive
same,outcome,[3],inactive
same,outcome,[4],inactive
same,AC50,[5],23.4 µM (active)
same,AC50,[6],50 µM (active) and 19 µM (active)
same,AC50,[9],50 µM (active) and 22.9 µM (active)
CC(Oc1cccc(Cl)c1)C(=O)O (stereo not drawn),outcome,[2],inactive
same,outcome,[3],inactive
same,outcome,[5],inactive
same,outcome,[6],inactive
same,outcome,[9],inactive
Nc1nc(N)nc(NC2CC2)n1,outcome,[2],inactive
same,outcome,[3],inactive
same,outcome,[4],inactive
same,outcome,[7],inactive
same,outcome,[8],inactive
CCCCN(CC)c1c([N+](=O)[O-])cc(C(F)(F)F)cc1[N+](=O)[O-],outcome,[2],inactive
same,outcome,[3],inactive
COP(=O)(OC)OC(Br)C(Cl)(Cl)Br (stereo not drawn),outcome,[2],inactive
same,outcome,[3],inactive
same,outcome,[4],inactive
same,AC50,[5],7.31 µM (active) and 13 µM (active)
same,AC50,[6],7.85 µM (active) and 19.1 µM (active)
same,AC50,[9],7.62 µM (active) and 14.8 µM (active)
CSc1nnc(C(C)(C)C)c(=O)n1N,outcome,[2],inactive
same,outcome,[3],inactive

# From PubChem BioAssay (EPA / NIEHS)
